Values of other authors, collected in PubChem BioAssay AID977611.
Hit rate of the full screen: of about 3,900 compounds, about 3,900 (100%) were called active. No cut-off is given here; in the data, nearly all actives have Kd up to about 4200 µM. So high a share suggests a set chosen from earlier hits. Some of the results follow. Where a SMILES comes first, the peptide text is derived from it. Square brackets hold non-standard residues; d marks the D form. Peptide text beside a SMILES is read from it. [ ]: non-standard residue; d: D form. Orn(CH(NH2)2) = NC(N)NCCC[C@H](N)C(=O)O

Test: PubChem AID 977611
Details: PDB protein-ligand complexes, literature Kd

In the case of `Nc1ncnc2c1ncn2[C@@H]1O[C@H](CO[P+](O)(O)O[P+](O)(O)OC[C@H]2O[C@H](O)[C@H](O)[C@@H]2O)[C@@H](O)[C@H]1O`, the Kd (protein: Poly [ADP-ribose] polymerase 14 MACRO DOMAIN 1, PDB entry 3q6z) is listed as 192 µM (active), the Kd (protein: Poly [ADP-ribose] polymerase 14 MACRO DOMAIN 1 and 2, PDB entry 3vfq) is listed as 6.4 µM (active) and the Kd (protein: Poly [ADP-ribose] polymerase 14 MACRO DOMAIN 2, PDB entry 3q71) is listed as 6 µM (active). For the same compound, the Kd (protein: Poly [ADP-ribose] polymerase 14 MACRO DOMAIN 3, PDB entry 4abk) was 1.9 µM (active).
In the case of `Nc1ncnc2c1ncn2[C@@H]1O[C@H](CO[P+](O)(O)O[P+](O)(O)O[P+](O)(O)O[P+](O)(O)O[P+](O)(O)OC[C@H]2O[C@@H](n3cnc4c(N)ncnc43)[C@H](O)[C@@H]2O)[C@@H](O)[C@H]1O`, the Kd (protein: Adenylate kinase, PDB entry 4w5j) is given as 0.057 µM (active).
For `C[C@H](NC(=O)[C@H](Cc1c[nH]c2ccccc12)NC(=O)[C@H](CC(N)=O)NC(=O)[C@@H](N)CC(N)=O)C(=O)N[C@@H](CC(=O)O)C(=O)N[C@@H](Cc1ccccc1)C(=O)N[C@@H](CO)C(=O)N[C@@H](CO)C(=O)N[C@H](C(=O)N[C@@H](Cc1c[nH]c2ccccc12)C(=O)N1CCC[C@H]1C(=O)O)[C@@H](C)O` (H-NNWADFSSTWP-OH), the Kd (protein: Adaptor protein complex AP-2, subunit beta-1, PDB entry 3hs9) is listed as 0.49 µM (active).
In the case of H-PDVSSSTA-OH, the Kd (protein: Speckle-type POZ protein, SPOPMATH, PDB entry 3ivq) is listed as 76.1 µM (active).
For `CC(=O)N1CCC[C@H]1C(=O)N[C@@H](Cc1c[nH]c2ccccc12)C(=O)N[C@@H](C)C(=O)N[C@H](C(=O)N[C@@H](CS)C(=O)N[C@@H](CC(=O)O)C(=O)N[C@@H](CO)C(N)=O)[C@@H](C)O`, the Kd (protein: Thiol:disulfide interchange protein DsbAC30S, PDB entry 4od7) is given as 8.3 µM (active).
In the case of H-PHGGSWGQP-OH, the Kd (protein: POM2 Fab, PDB entry 4j8r) is listed as 0.02 µM (active).
In the case of H-PDWDFN-NH2, the Kd (protein: AP-1 COMPLEX SUBUNIT GAMMA-LIKE 2, PDB entry 3zhf) is given as 120 µM (active).
For `C[C@H](NC(=O)[C@H](Cc1c[nH]c2ccccc12)NC(=O)[C@H](CC(N)=O)NC(=O)[C@H](CC(N)=O)NC(=O)[C@@H]1CCCN1)C(=O)N[C@@H](CC(=O)O)C(=O)N[C@@H](Cc1ccccc1)C(=O)N[C@@H](CO)C(=O)N[C@@H](CO)C(=O)N[C@H](C(=O)N[C@@H](Cc1c[nH]c2ccccc12)C(=O)N1CCC[C@H]1C(=O)O)[C@@H](C)O` (H-PNNWADFSSTWP-OH), the Kd (protein: Adaptor protein complex AP-2, alpha 2 subunit, PDB entry 3hs8) is listed as 5 µM (active).
For `NCCCC[C@H](NC(=O)[C@H](CO)NC(=O)[C@@H]1CCCN1)C(=O)N[C@@H](CCCCN)C(=O)N[C@@H](CCCNC(N)N)C(=O)N[C@@H](CCCCN)C(=O)N[C@@H](CCCNC(N)N)C(=O)N[C@@H](CO)C(=O)N[C@@H](CCCNC(N)N)C(=O)N[C@@H](Cc1c[nH]c2ccccc12)C(=O)N[C@@H](CC(N)=O)C(=O)N[C@@H](CCC(N)=O)C(=O)N[C@@H](CC(=O)O)C(=O)O` (H-PSKK[Orn(CH(NH2)2)]K[Orn(CH(NH2)2)]S[Orn(CH(NH2)2)]WNQD-OH), the Kd (protein: the C-terminal RRM (RRM3) of human U2AF65, PDB entry 1opi) is given as 0.05 µM (active).
For `CCCCCCCC(=O)OC[C@H](CO[P+](O)(O)OC[C@H](N)C(=O)O)OC(=O)CCCCCCC`, the Kd (protein: Matrix protein p17, PDB entry 2lyb) is given as 35 µM (active).
In the case of `CCCCCCCC(=O)OC[C@H](CO[P+](O)(O)OCC[N+](C)(C)C)OC(=O)CCCCCCC`, the Kd (protein: Matrix protein p17, PDB entry 2lya) is given as 65 µM (active).
For `CC(C)C[C@H](CNC(=O)c1cccnc1)Cc1ccc2c(c1C(=O)O)OCO2`, the Kd (protein: HIV integrase, PDB entry 4cjp) is given as 481 µM (active).
For `CC(C)C[C@H](CNC(=O)CCCN)Cc1ccc2c(c1C(=O)O)OCO2`, the Kd (protein: HIV integrase, PDB entry 4ck3) is given as 268 µM (active).
In the case of `CC(C)C[C@H](CNC(=O)c1ccncc1)Cc1ccc2c(c1C(=O)O)OCO2`, the Kd (protein: HIV INTEGRASE, PDB entry 4cj4) is listed as 432 µM (active).
In the case of `CC(C)C[C@H](CNC(=O)Cc1c[nH]c2ccccc12)Cc1ccc2c(c1C(=O)O)OCO2`, the Kd (protein: HIV integrase, PDB entry 4cjq) is listed as 256 µM (active).
In the case of `NC(=O)CC[C@H](NC(=O)c1ccc(O[C@@H]2O[C@H](CO)[C@H](O)[C@H](O)[C@H]2O)cc1)C(=O)N[C@@H](CCCNC(N)N)C(=O)N[C@@H](CO)C(N)=O`, the Kd (protein: PA-I galactophilic lectin, PDB entry 4lkd) is listed as 4.5 µM (active).
In the case of `NC(=O)CNC(=O)[C@H](Cc1c[nH]c2ccccc12)NC(=O)c1ccc(O[C@@H]2O[C@H](CO)[C@H](O)[C@H](O)[C@H]2O)cc1`, the Kd (protein: PA-I galactophilic lectin, PDB entry 4lke) is listed as 4.3 µM (active).
For `NCCCC[C@H](NC(=O)[C@H](Cc1c[nH]c2ccccc12)NC(=O)c1ccc(O[C@@H]2O[C@H](CO)[C@H](O)[C@H](O)[C@H]2O)cc1)C(=O)N[C@@H](Cc1ccc(O)cc1)C(N)=O`, the Kd (protein: PA-I galactophilic lectin, PDB entry 4lkf) is given as 4.3 µM (active).
In the case of `CC[C@H](C)[C@H](NC(=O)[C@@H](NC(=O)[C@@H]1CCCN1C(=O)[C@H](CCCNC(N)N)NC(=O)[C@H](CCCNC(N)N)NC(=O)[C@@H]1CCCN1)C(C)C)C(=O)N[C@@H](CCSC)C(=O)N[C@@H](CCCNC(N)N)C(N)=O` (H-P[Orn(CH(NH2)2)][Orn(CH(NH2)2)]PVIM[Orn(CH(NH2)2)]-NH2), the Kd (protein: Chaperone protein DnaK, PDB entry 4ezt) is given as 7.4 µM (active).
In the case of `CC[C@H](C)[C@H](NC(=O)[C@@H]1CCCN1C(=O)[C@H](CCCNC(N)N)NC(=O)[C@@H]1CCCN1C(=O)[C@@H]1CCCN1)C(=O)N[C@@H](Cc1ccc(O)cc1)C(=O)N[C@@H](CC(N)=O)C(=O)O` (H-PP[Orn(CH(NH2)2)]PIYN-OH), the Kd (protein: Chaperone protein DnaK, PDB entry 4ezq) is given as 6.3 µM (active).
In the case of `CC(C)C[C@H](NC(=O)[C@H](Cc1ccc(O)cc1)NC(=O)[C@@H]1CCCN1C(=O)[C@@H]1CCCN1)C(=O)N1CCC[C@H]1C(=O)N[C@@H](CCCNC(N)N)C(=O)N1CCC[C@H]1C(=O)N[C@@H](CCCNC(N)N)C(=O)O` (H-PPYLP[Orn(CH(NH2)2)]P[Orn(CH(NH2)2)]-OH), the Kd (protein: Chaperone protein DnaK, PDB entry 4ezo) is given as 0.3 µM (active).
For `CC[C@H](C)[C@H](NC(=O)[C@H](CO)NC(=O)[C@H](CCCCN)NC(=O)[C@@H](NC(=O)[C@H](Cc1cnc[nH]1)NC(=O)[C@H](CCC(=O)O)NC(=O)[C@@H]1CCCN1C(=O)[C@H](CCCNC(N)N)NC(=O)[C@@H]1CCCN1C(=O)[C@H](C)NC(=O)[C@@H](NC(=O)[C@@H](NC(=O)[C@@H]1CCCN1C(=O)[C@@H]1CCCN1)C(C)C)[C@@H](C)CC)[C@@H](C)O)C(=O)N[C@@H](Cc1ccc(O)cc1)C(=O)N[C@H](C(=O)N[C@@H](CCCNC(N)N)C(=O)N[C@@H](CO)C(=O)O)[C@@H](C)O` (H-PPVIAP[Orn(CH(NH2)2)]PEHTKSIYT[Orn(CH(NH2)2)]S-OH), the Kd (protein: the SH3 Domain of ?PIX, PDB entry 2df6) is given as 1.05 µM (active).
